This is an account of results in PubChem BioAssay (NCATS).

Inconclusive results are not listed. Active and inactive are the calls of the source. Unless noted, calls come from the whole dose curve; as a rule, active = well fitted curve in the direction sought with a large enough effect; inconclusive = small, poorly fitted or top-dose-only effect, or another doubt; inactive = no such curve, though single readings can be large; an effect the other way counts as inactive or inconclusive.

Test [1] is described as follows: AP1 Signaling Pathway (AID 357; active = well fitted curve in either direction with a large enough effect, not every such curve was filed as active;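 note: ME-180 reporter cells stimulated with EGF at its EC50 level; % is set by controls: 0 for no effect and ±100 for the full control effect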). An outline of the steps:
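Cells are seeded overnight, exposed to compound titrations and an EC50 level of EGF for 5 hours at 37 °C, then loaded with CCF4 dye for 2.5 hours. Beta-lactamase activity under the AP-1 element is read as a blue/green ratio.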

Test [2] addresses Cytochrome P450 1A2 (Homo sapiens) (UniProt P05177). Description: p450-cyp1a2 (AID 410; calls by dose curve;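 note: -100% = full effect of reference inhibitor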). The method in brief: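 Read-out is luminescence from luciferin produced by CYP1A2 demethylation of Luciferin-ME (100uM, at Km). Detection reagent stopped the 60 min NADPH-dependent reaction; signals were normalized to 57 uM furafylline.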
Test [3] in a line: NFAT Signaling Pathway (AID 444; active = well fitted curve in either direction with a large enough effect, not every such curve was filed as active;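 note: carbachol stimulus at about its EC50 of 1 µM final; % is set by controls: 0 for no effect and ±100 for the full control effect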). Conditions: Jurkat NFAT-bla M1, carbachol, beta-lactamase ratio, 5 h; at 38 µM (top of the series). An outline of the steps:
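Jurkat cells carrying an NFAT-driven β-lactamase reporter and co-transfected muscarinic M1 receptor were treated with compound plus carbachol (1 uM final, an EC50 level) for 5 h at 37 °C. CCF4 loading followed for 1 h at RT; 460/530 nm ratio gave %activity.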

For test [4], the target named is Glucocorticoid receptor (Homo sapiens) (UniProt P04150). Kind of test: GR-GFP Redistribution (AID 450;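 active = compounds whose dose series gives a full or clear partial fitted curve of increased nuclear translocation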; note: potency is the fitted concentration of half-maximal effect). Conditions: U2OS GR-GFP nuclear translocation, laser cytometry, 2 h.
Sequence of Glucocorticoid receptor (Homo sapiens) (P04150 whole entry, looked up): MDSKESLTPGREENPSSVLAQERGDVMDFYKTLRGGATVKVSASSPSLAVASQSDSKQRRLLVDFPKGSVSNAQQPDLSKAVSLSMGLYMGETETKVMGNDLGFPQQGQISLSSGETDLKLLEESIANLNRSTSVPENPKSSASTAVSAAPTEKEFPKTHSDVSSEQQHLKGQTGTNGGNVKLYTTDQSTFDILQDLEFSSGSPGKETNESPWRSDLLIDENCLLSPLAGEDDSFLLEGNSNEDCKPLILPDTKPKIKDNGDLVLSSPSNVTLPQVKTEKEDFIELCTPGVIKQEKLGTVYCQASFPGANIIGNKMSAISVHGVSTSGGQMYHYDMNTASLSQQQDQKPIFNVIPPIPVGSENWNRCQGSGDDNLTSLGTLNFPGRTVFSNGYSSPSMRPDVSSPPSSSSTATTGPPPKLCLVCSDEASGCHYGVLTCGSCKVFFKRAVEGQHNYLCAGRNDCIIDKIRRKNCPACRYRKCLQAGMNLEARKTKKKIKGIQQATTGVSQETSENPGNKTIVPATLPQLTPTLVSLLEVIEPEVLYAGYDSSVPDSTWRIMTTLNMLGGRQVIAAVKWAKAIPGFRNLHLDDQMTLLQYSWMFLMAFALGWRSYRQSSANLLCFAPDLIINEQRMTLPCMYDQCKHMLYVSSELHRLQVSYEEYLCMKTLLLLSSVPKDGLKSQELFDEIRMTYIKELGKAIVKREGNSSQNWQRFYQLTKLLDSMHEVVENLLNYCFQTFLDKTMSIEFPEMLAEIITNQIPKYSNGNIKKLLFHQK
For test [5] the target is unchanged. Kind of test: GR-EFC Redistribution (AID 451; calls by dose curve; note: potency is the fitted concentration of half-maximal effect). Conditions: CHO-K1 GR-EFC translocation, beta-gal luminescence, 2 h. The method in brief:
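CHO-K1 cells stably expressing nuclear-localized β-gal enzyme acceptor and GR fused C-terminally to the enzyme donor fragment; ligand-driven nuclear translocation restores β-gal by complementation. Compounds titrated up to 46 uM final, 2 h at 37 °C; luminescence read.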

Test [6] has as its target 3',5'-cyclic-AMP phosphodiesterase 4B (Homo sapiens) (UniProt Q07343). Description: qHTS Assay for Inhibitors of PDE-IV (AID 607; active = well fitted activation curve with a large enough effect in the main read-out, with a control signal flat, not every such curve was filed as active; note: % of control where 0% means no effect). The method in brief:
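Live HEK293 cells with a modified cyclic nucleotide-gated (CNG) channel report intracellular cAMP via membrane-potential dye fluorescence (ex 535/em 590 nm). Endogenous PDE-IV was targeted. Compounds were tested at up to 22.9 uM final; RO 20-1724 100 uM served as control.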
(In qHTS, concentration-response curves come from the screen itself.)

Test [7] deals with Guanine nucleotide-binding protein G(i) subunit alpha-1 (Homo sapiens) (UniProt P63096). Description: qHTS Assay for Inhibitors of RGS12 GoLoco Motif Activity (Green Fluorophore) (AID 879).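 Note: 0% = labeled peptide with Gαi1 and full inhibition = labeled peptide alone without protein; negative values mean loss of peptide binding seen as reduced polarization.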 The method in brief: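 A drop in FITC polarization marked displacement of the FITC-tagged RGS12 GoLoco peptide (10 nM) from Gαi1 (50 nM). Compounds were incubated 10 min at room temperature in Tris pH 7.5 buffer containing 150 mM NaCl, 0.1 mM GDP and 0.05% NP40; unlabeled peptide titration served as control.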

Test [8] concerns the target Cytochrome P450 3A4 (Homo sapiens) (UniProt P08684). Description: qHTS Assay for Activators of Cytochrome P450 3A4 (AID 885). Note: nearly all actives have a fitted effect of over 65% in size. The method in brief:
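Using 20nM recombinant human CYP3A4 in potassium phosphate (200mM), substrate Luciferin-PPXE at 25uM, luminescent luciferin detection followed a 60-min RT NADPH reaction; data scaled to 57 uM ketoconazole.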

Test [9] can be described thus: qHTS Assay for Identification of Small Molecule Agonists for Hypoxia Response Element Signaling Pathway (AID 914; active = well fitted activation curve with a large enough effect in the signal ratio, with a control signal flat, not every such curve was filed as active; the % refers to the signal ratio; note: % of control where 0% means no effect). Conditions: ME-180 (cervical carcinoma) HRE-bla reporter, beta-lactamase ratio, CoCl2, 17 h; activation: stronger effect = higher value. The method in brief: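 Reporter activity (beta-lactamase, CCF4 460nm/530nm ratio) in HRE-bla ME-180 cells is recorded after 17 h compound exposure with EC50 CoCl2 at 37 degrees Celsius. AC50 values come from titration data.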

The nature of test [10]: qHTS Assay for Identification of Small Molecule Antagonists for Thrombopoietin (TPO) Signaling Pathway (AID 918). Note: potency is the fitted concentration of half-maximal effect; nearly all actives have a fitted effect of over 60% in size. The note with it: TPO-dependent cell signaling reporter, antagonist mode. The method in brief: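 Antagonist mode at EC50 TPO (26 pM) in IL-3-free medium; murine Ba/F3 cells with human TPO receptor and GPIIb-promoter luciferase, 24 hrs at 37 C before luminescent detection.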

Test [11] concerns the target Muscarinic acetylcholine receptor M1 (Rattus norvegicus) (UniProt P08482). Kind of test: qHTS Assay for Antagonists of Acetylcholine Muscarinic M1 Receptor: Measurement of IP-One Response (AID 944). Note: nearly all actives have a fitted effect of over 75% in size. An outline of the steps:
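Antagonism was measured as loss of carbachol-driven (EC80) IP1 accumulation in CHO cells carrying rat M1, using a homogeneous IP-One TR-FRET kit read at 620 and 665 nm.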

The target in test [12] is Pyruvate kinase (Leishmania mexicana) (UniProt Q27686). Kind of test: qHTS Validation Assay for Inhibitors of Leishmania Mexicana Pyruvate Kinase (AID 945).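 Note: 0% = DMSO only neutral control wells.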 The method in brief:
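Mutant LmPYK (E451W), 0.2 nM, plus 0.5 mM PEP and 0.1 mM ADP in 50 mM imidazole pH 7.2 containing 0.01% Tween 20 and 0.05% BSA. Incubated 1 h at room temperature; luminescence via PKLight, normalized to DMSO.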

In test [13] the target is Alpha-galactosidase (Coffea arabica) (UniProt Q42656). Kind of test: Counterscreen for Glucocerebrosidase Inhibitors: qHTS Assay for Coffee Bean alpha-Galactosidase at pH 4.5 (AID 957).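 Note: plate controls were enzyme alone for no effect and no enzyme for full effect.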 The method in brief: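 Quantitative HTS of compounds (0.7 nM to 77 uM) against coffee bean alpha-galactosidase at pH 4.5, measuring 4-methylumbelliferone fluorescence released from 80 uM substrate.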
Sequence of Alpha-galactosidase (Coffea arabica) (Q42656 whole entry, looked up): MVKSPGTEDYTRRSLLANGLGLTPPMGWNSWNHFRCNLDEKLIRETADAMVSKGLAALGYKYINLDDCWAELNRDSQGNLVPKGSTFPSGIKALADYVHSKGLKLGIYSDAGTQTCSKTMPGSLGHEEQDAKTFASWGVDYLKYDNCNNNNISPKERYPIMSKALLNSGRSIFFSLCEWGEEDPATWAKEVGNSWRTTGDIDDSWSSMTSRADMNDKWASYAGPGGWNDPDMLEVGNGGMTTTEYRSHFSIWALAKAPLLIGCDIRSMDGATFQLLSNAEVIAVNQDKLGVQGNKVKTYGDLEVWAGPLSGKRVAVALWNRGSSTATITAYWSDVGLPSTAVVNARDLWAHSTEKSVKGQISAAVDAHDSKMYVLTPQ
(Counterscreens check selectivity or assay interference.)

In test [14] the target is Alpha-galactosidase A (Homo sapiens) (UniProt P06280). Description: Counterscreen for Glucocerebrosidase Inhibitors: qHTS Assay for Human alpha-Galactosidase at pH 4.5 (AID 992). Note: 0% is about no effect. The method in brief: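 Each compound is preincubated briefly with 2 nM enzyme before substrate addition (80 uM); plates then sit 20 min at ambient temperature, are quenched with 1M NaOH/1M glycine, and read fluorometrically.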
Sequence of Alpha-galactosidase A (Homo sapiens) (P06280 whole entry, looked up): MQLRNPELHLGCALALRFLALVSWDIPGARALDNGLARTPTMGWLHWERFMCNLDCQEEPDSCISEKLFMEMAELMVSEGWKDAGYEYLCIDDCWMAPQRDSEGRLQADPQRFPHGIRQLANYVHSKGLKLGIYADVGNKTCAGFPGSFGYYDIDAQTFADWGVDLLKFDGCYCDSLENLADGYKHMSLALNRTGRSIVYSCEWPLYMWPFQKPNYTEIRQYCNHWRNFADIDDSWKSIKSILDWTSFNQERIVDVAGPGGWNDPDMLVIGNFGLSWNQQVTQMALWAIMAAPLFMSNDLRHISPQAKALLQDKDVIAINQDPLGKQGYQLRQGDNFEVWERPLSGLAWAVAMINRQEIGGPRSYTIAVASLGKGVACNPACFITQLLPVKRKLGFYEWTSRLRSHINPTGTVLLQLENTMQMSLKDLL

For test [15], the target named is alpha-glucosidase (Oryza sativa, rice) (UniProt Q653V4). Kind of test: Counterscreen for Glucocerebrosidase Inhibitors: qHTS Assay for Rice alpha-Glucosidase at pH 5.0 (AID 997).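 Note: 0% = full activity with enzyme and -100% = basal without enzyme.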 The method in brief: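 Endpoint fluorogenic assay at pH 5.0: compounds (0.7 nM to 77 uM) titrated against 4 nM rice enzyme and 400 uM 4-MU-alpha-glucoside for 20 min at room temperature; NaOH/glycine stop, read ex 365/em 440 nm, Hill-fitted AC50.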

Test [16] deals with Alpha-galactosidase (Coffea arabica) (UniProt Q42656). Kind of test: Counterscreen for Glucocerebrosidase Inhibitors: qHTS Assay for Coffee Bean alpha-Galactosidase at pH 5.9 (AID 998).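 Note: plate controls were uninhibited enzyme for no effect and no-enzyme basal signal for full effect.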 The method in brief:
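In 50 mM citric acid pH 5.9 with 0.005% Tween-20, coffee bean enzyme hydrolyses 80 uM 4-MU alpha-D-galactopyranoside over 20 min at RT. Activity is normalized to controls; AC50 comes from Hill-modelled concentration-response data.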

A short description of test [17]: qHTS Assay for Lipid Storage Modulators (AID 1519; calls by dose curve; for activity change, negative = inhibition: % is set by controls: 0 for no effect and ±100 for the full control effect). The note with it: Drosophila S3 cells, BODIPY lipid droplet/cell ratio, laser cytometry, cells loaded with oleic acid. An outline of the steps:
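Cells seeded at 5,000 per well were treated with compounds over a concentration series and loaded with oleic acid (400 uM, as added). Lipid droplet fluorescence (488 nm excitation, 500-530 nm channel) was read by laser-scanning cytometry and normalized to 20 uM Triacsin C.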

The target of test [18] is Ubiquitin carboxyl-terminal hydrolase 1 (Homo sapiens) (UniProt O94782). Description: Inhibitors of USP1/UAF1: Pilot qHTS (AID 504865).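 Note: rhodamine fluorescence freed from ubiquitin-rhodamine substrate followed over time; top concentration of the series differs between compounds; % is set by controls: 0 for no effect and ±100 for the full control effect; nearly all actives have a fitted effect of over 35% in size.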 The method in brief:
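Kinetic fluorescence assay: 1nM USP1/UAF1, 15 min compound preincubation, then 150nM Ub-Rho; 480/540 nm.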

The target of test [19] is DNA dC->dU-editing enzyme APOBEC-3G (Homo sapiens) (UniProt Q9HC16). Kind of test: qHTS for inhibitors of Vif-A3G interactions: Validation (AID 588379). Note: 0% is about no effect. The method in brief:
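Yellow fluorescence (Ex 488, Em 500-530) of Vif-coexpressing HeLa A3G-eYFP cells, scanned by Acumen cytometer, reports blocked A3G degradation. Cells plated at 700/well overnight at 37 deg C before compound addition, then a further overnight compound incubation at 37 deg C.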

The subject of test [20] is Zika virus NS2B-NS3 protease. Kind of test: Primary screen GU AMC qHTS for Zika virus inhibitors (AID 1347154).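 Note: 0% = no-inhibitor control and -100% = no-enzyme control; nearly all actives have a fitted effect of over 70% in size.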 An outline of the steps: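 Unlinked Zika NS2B hydrophilic domain/NS3 protease domain noncovalent complex (25 nM final) in 10 mM Tris-HCl pH 8.0, 0.01% Tween 20, with AMC peptide substrate. Fluorescence (ex 340, em 450 nm) change over 15 min, room temperature; percent inhibition fitted to 4-parameter Hill equation.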

Test [21] is described as follows: Primary qHTS for small molecule stabilizers of the endoplasmic reticulum resident proteome: Secreted ER Calcium Modulated Protein (SERCaMP) assay (AID 1508630). Note: % is set by controls: 0 for no effect and ±100 for the full control effect. An outline of the steps:
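The SH-SY5Y reporter protocol was run at 3 concentrations up to 38.3 uM (primary) or 11 concentrations (follow-up): 16 h compound, 100 nM thapsigargin for 4 h, then extracellular luciferase luminescence.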

Sequence of Cytochrome P450 3A4 (Homo sapiens) (P08684 whole entry, looked up): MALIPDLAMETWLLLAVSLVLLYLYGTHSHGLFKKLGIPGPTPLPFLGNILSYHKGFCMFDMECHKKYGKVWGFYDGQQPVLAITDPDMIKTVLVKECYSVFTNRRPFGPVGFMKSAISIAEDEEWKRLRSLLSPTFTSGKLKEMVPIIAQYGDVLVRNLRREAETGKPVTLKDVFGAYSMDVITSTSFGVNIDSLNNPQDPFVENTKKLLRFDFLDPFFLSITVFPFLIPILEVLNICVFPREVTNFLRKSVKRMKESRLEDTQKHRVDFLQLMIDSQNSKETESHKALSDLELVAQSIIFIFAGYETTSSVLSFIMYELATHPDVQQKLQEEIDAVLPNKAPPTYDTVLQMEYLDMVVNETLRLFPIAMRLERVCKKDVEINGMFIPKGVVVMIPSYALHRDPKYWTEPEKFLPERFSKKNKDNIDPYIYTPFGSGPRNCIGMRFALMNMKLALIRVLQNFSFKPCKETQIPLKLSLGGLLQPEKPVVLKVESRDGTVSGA
Sequence of 3',5'-cyclic-AMP phosphodiesterase 4B (Homo sapiens) (Q07343 whole entry, looked up): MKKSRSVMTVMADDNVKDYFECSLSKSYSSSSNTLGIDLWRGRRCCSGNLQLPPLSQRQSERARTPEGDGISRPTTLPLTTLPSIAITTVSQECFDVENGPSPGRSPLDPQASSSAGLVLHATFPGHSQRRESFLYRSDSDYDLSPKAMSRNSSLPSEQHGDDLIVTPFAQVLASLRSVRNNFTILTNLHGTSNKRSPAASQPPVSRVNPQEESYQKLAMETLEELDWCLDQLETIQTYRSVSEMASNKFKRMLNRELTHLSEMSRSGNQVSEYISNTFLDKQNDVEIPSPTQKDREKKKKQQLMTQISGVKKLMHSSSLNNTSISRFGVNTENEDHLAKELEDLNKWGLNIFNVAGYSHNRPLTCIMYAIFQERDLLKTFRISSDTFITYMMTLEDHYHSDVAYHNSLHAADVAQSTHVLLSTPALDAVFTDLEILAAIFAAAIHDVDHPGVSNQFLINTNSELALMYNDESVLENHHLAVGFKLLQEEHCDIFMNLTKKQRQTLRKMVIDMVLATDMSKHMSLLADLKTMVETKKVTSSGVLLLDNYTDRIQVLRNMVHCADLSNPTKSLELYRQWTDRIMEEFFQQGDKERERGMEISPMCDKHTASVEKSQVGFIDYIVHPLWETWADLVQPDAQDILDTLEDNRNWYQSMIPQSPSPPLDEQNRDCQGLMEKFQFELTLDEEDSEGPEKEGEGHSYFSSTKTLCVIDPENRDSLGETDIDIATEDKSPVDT
Sequence of Cytochrome P450 1A2 (Homo sapiens) (P05177 whole entry, looked up): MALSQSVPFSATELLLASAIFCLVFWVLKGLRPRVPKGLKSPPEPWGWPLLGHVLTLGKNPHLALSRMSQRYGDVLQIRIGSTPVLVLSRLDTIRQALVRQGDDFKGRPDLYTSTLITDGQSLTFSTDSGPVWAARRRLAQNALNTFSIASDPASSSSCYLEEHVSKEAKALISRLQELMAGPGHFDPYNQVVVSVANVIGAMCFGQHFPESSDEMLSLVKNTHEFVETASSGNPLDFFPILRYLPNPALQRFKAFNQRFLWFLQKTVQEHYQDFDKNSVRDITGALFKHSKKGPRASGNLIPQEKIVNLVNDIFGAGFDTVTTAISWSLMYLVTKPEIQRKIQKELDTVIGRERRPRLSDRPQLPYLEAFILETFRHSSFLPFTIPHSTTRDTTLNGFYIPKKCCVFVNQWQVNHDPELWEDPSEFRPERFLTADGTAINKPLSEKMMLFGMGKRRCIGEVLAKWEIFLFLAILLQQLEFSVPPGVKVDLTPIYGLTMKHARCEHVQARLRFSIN
Sequence of Muscarinic acetylcholine receptor M1 (Rattus norvegicus) (P08482 whole entry, looked up): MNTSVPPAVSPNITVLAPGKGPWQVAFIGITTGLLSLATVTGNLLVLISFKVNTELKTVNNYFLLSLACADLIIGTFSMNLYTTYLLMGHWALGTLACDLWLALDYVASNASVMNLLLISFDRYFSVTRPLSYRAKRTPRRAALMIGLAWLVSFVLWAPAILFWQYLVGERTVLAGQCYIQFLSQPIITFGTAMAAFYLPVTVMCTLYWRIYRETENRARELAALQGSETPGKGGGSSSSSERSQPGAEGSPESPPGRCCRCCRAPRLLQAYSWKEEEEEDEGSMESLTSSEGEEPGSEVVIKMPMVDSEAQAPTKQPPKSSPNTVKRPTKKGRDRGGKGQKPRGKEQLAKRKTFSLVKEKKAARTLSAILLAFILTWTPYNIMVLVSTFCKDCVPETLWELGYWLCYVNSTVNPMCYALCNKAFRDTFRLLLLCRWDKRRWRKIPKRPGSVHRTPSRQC
Sequence of Ubiquitin carboxyl-terminal hydrolase 1 (Homo sapiens) (O94782 whole entry, looked up): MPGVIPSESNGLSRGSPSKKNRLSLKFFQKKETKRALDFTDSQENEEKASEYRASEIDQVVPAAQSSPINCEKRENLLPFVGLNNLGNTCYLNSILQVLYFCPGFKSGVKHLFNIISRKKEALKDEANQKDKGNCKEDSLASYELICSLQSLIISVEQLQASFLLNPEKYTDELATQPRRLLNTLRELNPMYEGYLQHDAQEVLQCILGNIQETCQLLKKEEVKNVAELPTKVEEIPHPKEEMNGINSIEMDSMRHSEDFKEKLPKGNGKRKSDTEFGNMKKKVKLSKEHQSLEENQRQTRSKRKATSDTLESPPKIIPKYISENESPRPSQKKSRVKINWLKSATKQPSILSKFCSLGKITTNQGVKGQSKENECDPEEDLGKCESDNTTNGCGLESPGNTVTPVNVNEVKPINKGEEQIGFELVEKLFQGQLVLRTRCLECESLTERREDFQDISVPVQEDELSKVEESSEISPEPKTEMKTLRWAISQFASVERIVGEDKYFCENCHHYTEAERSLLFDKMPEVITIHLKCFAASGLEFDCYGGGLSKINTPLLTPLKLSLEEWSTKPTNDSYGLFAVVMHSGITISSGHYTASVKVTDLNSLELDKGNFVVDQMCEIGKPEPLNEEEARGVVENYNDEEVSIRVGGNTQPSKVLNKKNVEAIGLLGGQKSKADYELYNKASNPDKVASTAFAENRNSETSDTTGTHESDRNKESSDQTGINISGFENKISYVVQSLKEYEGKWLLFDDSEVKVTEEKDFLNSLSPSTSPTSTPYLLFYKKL
Sequence of DNA dC->dU-editing enzyme APOBEC-3G (Homo sapiens) (Q9HC16 whole entry, looked up): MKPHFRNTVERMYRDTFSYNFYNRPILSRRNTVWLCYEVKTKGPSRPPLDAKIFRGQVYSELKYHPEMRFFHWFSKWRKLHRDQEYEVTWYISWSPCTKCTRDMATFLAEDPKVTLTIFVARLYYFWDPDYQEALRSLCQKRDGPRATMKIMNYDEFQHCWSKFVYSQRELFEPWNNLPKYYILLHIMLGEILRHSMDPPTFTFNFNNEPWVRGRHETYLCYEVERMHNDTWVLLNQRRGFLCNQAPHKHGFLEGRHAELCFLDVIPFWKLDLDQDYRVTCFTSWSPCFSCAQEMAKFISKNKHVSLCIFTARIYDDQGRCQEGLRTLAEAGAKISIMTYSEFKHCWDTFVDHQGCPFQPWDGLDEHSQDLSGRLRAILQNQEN

With `C=CCN1CC[C@@]23c4c5ccc(O)c4O[C@H]2/C(=N\N=C2/CC[C@@]4(O)[C@H]6Cc7ccc(O)c8c7[C@@]4(CCN6CC=C)[C@@H]2O8)CC[C@]3(O)[C@@H]1C5`, the call in test [1], in test [7], in test [12], in test [13], in test [14] and in test [15] was inactive. Moreover, the outcome in test [16] was inactive. Further, the Potency result in test [2], in [6], in test [8], in test [11], in test [18] and in [19] was “inactive” throughout. Also, the Potency entry in [20] and in [21] was “inactive” in each case. Also, the activity change, negative = inhibition in test [3] was -21.2% (inactive); in test [17] (at 57.5 µM (top of the series)) it was 1.28% (inactive). Besides, the Potency in test [4] was > 46 µM (inactive); in [5] it was > 46 µM (inactive); in test [10], 12.6 µM (active). The activation in test [9] is 0.657% (inactive). Moreover, the values for the max response in test [17] (measured here: cell count channel max response) and in [17] (measured here: lipid channel max response) were 10.9% and 11.9%, respectively.

As to `CC[C@H](C)[C@H](NC(=O)[C@H](CCCN=C(N)N)NC(=O)[C@H](CCCN=C(N)N)NC(=O)[C@H](CC(C)C)NC(=O)[C@H](Cc1ccccc1)NC(=O)CNC(=O)CNC(=O)[C@@H](N)Cc1ccc(O)cc1)C(=O)N[C@@H](CCCN=C(N)N)C(=O)N1CCC[C@H]1C(=O)N[C@@H](CCCCN)C(=O)N[C@@H](CC(C)C)C(=O)N[C@@H](CCCCN)C(=O)O`, the values for the activity change, negative = inhibition in test [20] and in [21] were 3.59% [at 6.83 µM] (inactive) and -25.4% [at 3.88 µM] (inactive), respectively.
